Bioassay records (PubChem BioAssay)
NSD2 HMT inh: NSD2 histone methyltransferase inhibitors, primary screen, biochemical, AlphaScreen, single concentration, set 2 | inhibition, % at 12.5 µM | Histone-lysine N-methyltransferase NSD2 (Homo sapiens), O96028 | actives 0.54% (n = 310,000) | NSD2 peptide methylation, 120 min; in the data active = inhibition above about 50%
Casp6 inh: human caspase-6 inhibitors, primary screen, biochemical, VEID-R110 fluorescence, single point, set 2; P55212; purified caspase-6, Z-VEID-R110 cleavage fluorescence; inhibition, % at 12.5 µM; actives 0.53% (n = 350,000); AID 686996, 2013;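 active = mean inhibition across replicates at least about 35%, with every replicate also reaching that limit, limit read from the data; inconclusive = only one of the two criteria met; inactive = neither criterion met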;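 note: 0% = median of neutral control wells and 100% = no fluorescence left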
Target sequence (P55212 24-179 limits assumed): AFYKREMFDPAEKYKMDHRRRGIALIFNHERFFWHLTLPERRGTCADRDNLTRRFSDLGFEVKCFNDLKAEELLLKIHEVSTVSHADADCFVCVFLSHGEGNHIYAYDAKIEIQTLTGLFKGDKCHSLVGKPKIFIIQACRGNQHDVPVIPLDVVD
Target sequence (P55212 194-293 limits assumed): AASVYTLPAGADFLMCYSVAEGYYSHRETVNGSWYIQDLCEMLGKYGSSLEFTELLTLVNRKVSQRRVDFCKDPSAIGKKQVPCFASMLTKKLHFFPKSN
ALR H2O2 inh: inhibitors of human ALR sulfhydryl oxidase, primary screen, biochemical, H2O2 detection, HRP-luminol luminescence, single point. FAD-linked sulfhydryl oxidase ALR (Homo sapiens), P55789. purified ALR, DTT oxidation. inhibition, % (no concentration beside the values). actives 3.8% (n = 290,000). AID 485317, 2010;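 active = mean replicate inhibition above about 79%, with every replicate also reaching it, limit read from the data; inconclusive = only one of the two criteria met; inactive = mean below limit and not every replicate reaching it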
Target sequence (P55789 whole entry, looked up): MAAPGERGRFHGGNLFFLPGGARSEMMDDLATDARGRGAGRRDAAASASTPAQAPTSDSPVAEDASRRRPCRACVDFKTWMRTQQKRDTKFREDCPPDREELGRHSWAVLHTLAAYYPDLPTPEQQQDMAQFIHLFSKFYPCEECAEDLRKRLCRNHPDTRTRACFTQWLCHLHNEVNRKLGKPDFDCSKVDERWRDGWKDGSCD
CFTR F508del cor: F508del CFTR correction, initial screen, CFBE line, single point. CFBE cells, YFP halide quenching; stimulated with forskolin plus potentiator P3; % fluorescence drop versus neutral controls. activity (quench increase), % at 7.58 µM. actives 0.36% (n = 350,000);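 active = mean added fluorescence quench of at least 8% versus neutral control, with both replicates also reaching 8%; inconclusive = only one of the mean or replicate conditions met; inactive = mean below 8% and not both replicates reaching 8%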;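 note: cells transiently co-express mutant CFTR-F508del with the halide-sensitive YFP; corrector assay measuring rescue of mutant channel to the surface after 24 h compound exposure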
Env fusion inh: inhibitors of HIV-1 Env-driven cell-cell fusion, primary screen, HeLa-JRFL effector, CEM21 target cells, luciferase. inhibition, % at 12.3 µM. actives 1.1% (n = 360,000);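 active = mean replicate inhibition score of at least 50 and every replicate individually at or above 50; inconclusive = only one of the two criteria met; inactive = mean below 50 and not all replicates reaching 50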;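 note: 0% = plate neutral controls and 100% = maraviroc near 300 nM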
PglD DTNB: C. jejuni PglD acetyltransferase inhibitors, primary screen, biochemical, DTNB colorimetric, single point. UDP-N-acetylbacillosamine N-acetyltransferase PglD (Campylobacter jejuni). purified PglD enzyme, DTNB colorimetric CoA detection. inhibition, % at 12.5 µM. actives 0.098% (n = 360,000). AID 602405, 2012; in the data active = inhibition above about 16%, passing the limit was not always enough; inconclusive = no clear call, values can overlap the other calls
* = called active by the depositor; ? = inconclusive; . = no result shown; [ ] = another dose, or the depositor's remark. The list is not random: actives were taken first. Their share in the collection is about 4.1%.

SMILES	NSD2 HMT inh	Casp6 inh	ALR H2O2 inh	CFTR F508del cor	Env fusion inh	PglD DTNB
COc1ccc(C(O)(CCC(C)C)C(CN2CCOCC2)c2ccccc2)cc1 (stereo not given)	0	3	-19	2	73*	2
Cn1c(SCC(=O)Nc2ccc(F)cc2)nc2c(c1=O)SCC2	0	3	40	3	7	-2
Cc1ccc(NC(=O)CSc2nc(=O)n(CCCN3CCOCC3)c3c2CCCC3)cc1	0	0	98*	2	-27	-7
OC(COCc1ccccc1)Cn1cnc2ccccc21 (stereo not given)	9	.	-5	.	-34	-1
COc1ccc(NC(=O)N(C)C[C@@H]2Oc3ccc(NC(=O)Cn4cnnn4)cc3C(=O)N([C@@H](C)CO)C[C@H]2C)cc1	.	0	.	-2	.	-7
O=S(=O)(Nc1ccc(-c2csc(-c3ccccc3)n2)cc1)c1ccc(F)cc1	4	.	1	.	.	-8
O=C(CSc1n[nH]c(-c2ccco2)n1)Nc1ccccc1Cl	2	1	21	2	11	.
C[C@H]1CN([C@@H](C)CO)C(=O)c2cc(NC(=O)Nc3ccc4c(c3)OCO4)ccc2O[C@H]1CN(C)Cc1ccc2c(c1)OCO2	.	-2	.	1	12[16.7 µM]	1
CO[C@@H]1CN(C)C(=O)c2cc(NC(=O)CC(F)(F)F)ccc2OC[C@@H](C)N(C(=O)c2ccccc2F)C[C@@H]1C	.	0	.	0	.	.
CCc1ccc(Nc2n[n+](-c3ccccc3)c(-c3c(Cl)cccc3Cl)s2)cc1	.	.	-7	8	70*	-2
CN(C)S(=O)(=O)c1cc(NC(=O)CSc2nn(-c3ccc(Cl)cc3)c(=S)s2)ccc1Cl	0	.	-2	.	133*	.
COc1cccc(-c2ccc([C@@H]3[C@@H](C#N)N(C(=O)c4ccccn4)[C@@H]3CO)cc2)c1	.	-4	.	0	2[16.7 µM]	-3
N#CCCN(C(=O)CN1CCN(S(=O)(=O)c2ccc(Cl)s2)CC1)c1ccc(F)cc1	0	2	-6	2	62*	-3
O=C1CC(c2cccc([N+](=O)[O-])c2)c2ccc3ccccc3c2N1 (stereo not given)	1	.	-7	.	93*	-1
O=C(C[C@@H]1C=C[C@@H](NC(=O)c2ccccc2)[C@H](CO)O1)NCc1ccncn1	.	1	.	0	1[16.7 µM]	-3
C[C@H]1CN([C@@H](C)CO)C(=O)Cc2cc(NC(=O)Cn3cnnn3)ccc2O[C@H]1CN(C)Cc1ccccc1	.	-3	.	1	8[16.7 µM]	0
CCCCCc1ccc(OCCCC[n+]2ccc(C)cc2)c(CCCCC)c1	3	-30	-8	?	55*	.
O=C(Cc1ccncc1)N[C@H]1CC[C@H](CCn2cc(-c3ccccc3F)nn2)O[C@H]1CO	.	0	.	-2	27[16.7 µM]	0
CN(C)c1ccc(C2OC(=O)C3(CCCC3)C(=O)C2(C)C)cc1 (stereo not given)	-2	.	94*	.	17	1
CCOc1ccc(N2C(=O)Nc3ccccc3C2(O)C(=O)NCc2ccccc2)cc1 (stereo not given)	7	-2	92*	0	1	.
Cc1ccc(C)c(C2NC(=O)c3ccccc3N2)c1 (stereo not given)	-3	-4	-3	8.8*	-138	1
CC(C)[N+](C)(C)CC(O)CN(c1ccccc1)c1ccccc1 (stereo not given)	-1	-4	98*	0	-2	3
Cc1cccc(NC(=O)CSc2nc(C)c(Cc3ccccc3)c(=O)[nH]2)c1	0	0	-3	-3	-12	5
O=C(c1ccccc1F)N1CCN(S(=O)(=O)c2ccc(S(=O)(=O)N3CCCCC3)cc2)CC1	0	-1	-7	0	.	.
CCCN1C[C@@H](C)[C@H](OC)CN(C)C(=O)c2ccc(NC(=O)Nc3ccccc3F)cc2OC[C@@H]1C	.	-2	.	-3	.	1
SMILES	NSD2 HMT inh	Casp6 inh	ALR H2O2 inh	CFTR F508del cor	Env fusion inh	PglD DTNB
Cc1c(C=O)c(Cl)n(C)c(=O)c1C#N	.	51*	-8	-1	-14	.
Brc1ccc(-c2nc3ncccn3c2NC2CCCCC2)o1	4	.	99*	.	-28	-5
CN1CCc2c(sc(NC(=O)c3ccc([N+](=O)[O-])o3)c2C(N)=O)C1	23	23	-10	2	72*	-3
O=S1(=O)NC(=NC2CCCCCC2)c2ccccc21	1	.	89*	.	6	-8
C[C@@H]1CCCCO[C@H](CN(C)C(=O)Nc2ccccc2)[C@@H](C)CN([C@@H](C)CO)C(=O)c2cc(NC(=O)CCC(F)(F)F)ccc2O1	.	2	.	-2	-97[16.7 µM]	1
Cc1ccc(C(C)C)c(OCC(=O)c2c(O)c3ccccc3oc2=O)c1	-4	.	94*	.	.	.
CC(c1ccc(F)cc1)n1c(-c2cccs2)n[nH]c1=S (stereo not given)	0	2	93*	-2	1	.
Cc1csc2sc(-c3ccnc(SCC(=O)NCc4ccccc4)n3)c(C)c12	1	-1	.	16*	-55	-8
C[C@H]1CN([C@@H](C)CO)C(=O)c2ccccc2-c2ccccc2CO[C@@H]1CN(C)C(=O)CCC(F)(F)F	.	.	.	-2	57*[16.7 µM]	.
Cc1nc(N/N=C/c2cccc(F)c2)cc(N2CCOCC2)n1	9	3	6	0	5	-29
CCC(=O)N(C)C[C@@H]1Oc2cc(-c3cccc(OC)c3)ccc2S(=O)(=O)N([C@@H](C)CO)C[C@@H]1C	.	0	.	0	5[16.7 µM]	1
COc1cccc(C(=O)NCCNc2nc3cc(C)cc(C)c3cc2C#N)c1	.	-3	.	2	-24	.
CS(=O)(=O)Nc1ccc2c(c1)[C@H]1C[C@H](CC(=O)N3CCc4ccccc4C3)O[C@H](CO)[C@H]1O2	.	-1	.	4	63*[16.7 µM]	0
C[C@@H]1CCCCO[C@H](CN(C)C(=O)Nc2ccc3c(c2)OCO3)[C@@H](C)CN([C@@H](C)CO)C(=O)c2cc(NC(=O)c3ccncc3)ccc2O1	.	1	.	0	-24[16.7 µM]	8
COc1ccc(CNC(=O)C[C@@H]2C[C@@H]3c4cc(NC(=O)CC5CC5)ccc4O[C@@H]3[C@H](CO)O2)cc1	.	.	.	-3	-28[16.7 µM]	6
C[C@@H]1CCCCO[C@@H](CN(C)S(C)(=O)=O)[C@H](C)CN([C@H](C)CO)C(=O)c2cc(NC(=O)Nc3ccc(C(F)(F)F)cc3)ccc2O1	.	-2	.	0	-6[16.7 µM]	3
CCCCOC(=O)Nc1ccc(N(C)C)cc1	2	0	99*	.	-17	.
CC(C)/C(=N\NS(=O)(=O)c1ccc(Br)cc1)c1cccs1	0	2	80*	1	7	.
COc1ccccc1-c1ccc([C@H]2[C@@H](CO)N(C(=O)C3CCCC3)[C@H]2C#N)cc1	.	-3	.	-2	16[16.7 µM]	.
